G9a block – blocks human histone lysine methyltransferase G9a | Q96KQ7 | G9a H3K9 monomethylation, AlphaScreen, 2 h | Potency, µM (top dose mostly 102 µM), inactives show top-dose activity, negative = inhibition, usual class: inhibitors | 350,000 tested, 8.8% active | AID 504332; also: % is scaled to controls: 0 for no effect and ±100 for the full control effect; nearly all actives have a fitted effect of over 75% in size
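Compounds were preincubated with 20 nM G9a for 15 min, after which biotinylated H3K9 peptide (500 nM) and SAM (20 uM) started a 2 h room-temperature reaction. Monomethylated product was quantified by antibody-based AlphaScreen chemiluminescence.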
JMJD2A Tudor inh – inhibitors of human JMJD2A Tudor domain. AlphaScreen JMJD2A-Tudor / H3K4me3 peptide binding. 390,000 tested, 4.4% active. Potency, µM (series often up to 114 µM), inactives show top-dose activity change, negative = inhibition, actives largely listed as inhibitors. AID 504339. O75164; also: % is scaled to controls: 0 for no effect and ±100 for the full control effect; nearly all actives have a fitted effect of over 50% in size
BAZ2B block – blocks human BAZ2B | AlphaScreen BAZ2B-H3K14Ac peptide displacement | Potency, µM (highest dose often 114 µM), inactives show at the top dose activity change, negative = inhibition, usual class: inhibitors | 360,000 tested, 4.4% active; also: % is scaled to controls: 0 for no effect and ±100 for the full control effect; nearly all actives have a fitted effect of over 60% in size
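Inhibition is scored as reduced AlphaScreen emission. The BAZ2B/b-H3(5-23)K14Ac complex (50 nM each) in PBS pH 7.4, 0.01% Tween-20 meets compound (up to 110 uM) for 30 min at RT before bead addition.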
PLK1 PBD block – inhibitors of human PLK1 polo-box domain binding; AID 720504; Potency, µM, for inactives: max response, negative = inhibition, most hits filed as inhibitors; 360,000 tested, 2.8% active; P53350; Plk1 PBD binding of FITC phosphopeptide, fluorescence polarization; also: series mostly up to about 57 µM; % is scaled to controls: 0 for no effect and ±100 for the full control effect; nearly all actives have a fitted effect of over 65% in size
VDR inhibitor – inhibitors of human vitamin D receptor | P11473 | VDR-SRC2-3 peptide fluorescence polarization, 2 h | Potency, µM, inactives show max response, negative = inhibition, most hits filed as inhibitors | 400,000 tested, 0.93% active | AID 504847; also: % is scaled to controls: 0 for no effect and ±100 for the full control effect
Target sequence (P11473 whole entry, looked up): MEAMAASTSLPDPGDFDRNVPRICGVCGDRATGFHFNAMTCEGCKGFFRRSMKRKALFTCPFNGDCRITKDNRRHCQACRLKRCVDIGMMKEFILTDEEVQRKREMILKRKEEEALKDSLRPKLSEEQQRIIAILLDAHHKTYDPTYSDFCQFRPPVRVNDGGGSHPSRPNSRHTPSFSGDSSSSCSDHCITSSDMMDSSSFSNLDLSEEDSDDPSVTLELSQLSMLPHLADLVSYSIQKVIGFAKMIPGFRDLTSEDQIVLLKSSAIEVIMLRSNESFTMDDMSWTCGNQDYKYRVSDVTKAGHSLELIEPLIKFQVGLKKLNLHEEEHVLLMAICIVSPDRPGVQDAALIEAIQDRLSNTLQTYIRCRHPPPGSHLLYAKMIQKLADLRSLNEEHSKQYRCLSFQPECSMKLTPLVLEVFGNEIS
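Signal is fluorescence polarization, reporting how far test compounds block the interaction of VDR with the SRC2-3 coregulator peptide after a 2 h room-temperature incubation.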
HP1b binding inh – inhibitors of HP1-beta chromodomain binding to methylated histone tails. P83916. AlphaScreen HP1-beta / biotin-H3K9me3 peptide binding. Potency, µM (doses to about 114 µM), without a hit: top-dose activity change, negative = inhibition, hits mostly inhibitors. 390,000 tested, 0.56% active. AID 540317; also: nearly all actives have a fitted effect of over 70% in size
Target sequence (P83916 whole entry, looked up): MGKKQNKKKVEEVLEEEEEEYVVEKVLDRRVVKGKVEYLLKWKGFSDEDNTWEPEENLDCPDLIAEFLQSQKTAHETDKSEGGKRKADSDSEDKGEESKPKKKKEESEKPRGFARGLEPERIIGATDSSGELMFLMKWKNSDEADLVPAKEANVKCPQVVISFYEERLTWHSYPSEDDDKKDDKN
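Compound inhibition of the preformed complex between 50 nM HP1-beta and 50 nM biotinylated H3K9me3 peptide was read by AlphaScreen. Buffer was PBS pH 7.4 with 0.01% Tween-20. Incubations ran 30 min at room temperature, with 10 ug/mL donor/acceptor beads.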
* hit, by the source's call; [ ] = dose if it differs, or a comment. The list is not random: actives were taken first. Their share in the collection is about 11%. Calls follow the shape of the dose curve; as a rule, active = well fitted curve in the direction sought with a large enough effect; inconclusive = small, poorly fitted or top-dose-only effect, or another doubt; inactive = no such curve, though single readings can be large; an effect the other way counts as inactive or inconclusive. Potency is read from the fitted curve at half-maximal effect.

Screening CC1CN(c2oc(Cc3cccc4ccccc34)nc2C#N)CC(C)O1 (stereo unspecified) returned G9a block 25.1µM*, JMJD2A Tudor inh inconclusive, BAZ2B block inconclusive, PLK1 PBD block 1.6%, VDR inhibitor 3.0% and HP1b binding inh -46.7%.
Screening O=C(Oc1ccc(C(=S)N2CCOCC2)cc1)c1ccccc1 returned G9a block -34.7%, JMJD2A Tudor inh -25.9%, BAZ2B block -3.6%, PLK1 PBD block -18.8%, VDR inhibitor 5.4% and HP1b binding inh 32.1%.
Screening COc1ccccc1C(=O)Nc1ccccc1OCc1cc(=O)n2cc(C)sc2n1 returned G9a block -23.6%[59 µM], JMJD2A Tudor inh -8.6%, BAZ2B block -17.8%, VDR inhibitor inconclusive and HP1b binding inh 39.1%.
CN(C)/C=N/c1sc2c(c1C#N)CCC2 was read as G9a block -0.6%, JMJD2A Tudor inh -18.0%, BAZ2B block -30.1%, PLK1 PBD block -5.6%, VDR inhibitor -0.1% and HP1b binding inh 13.7%.
Screening CC1=C(C(=O)NCc2cccc(Br)c2)C2(CCCCC2)OC1=O returned G9a block -2.7%[59 µM], JMJD2A Tudor inh -7.9%, BAZ2B block 7.4%, VDR inhibitor 4.4% and HP1b binding inh 21.2%.
For COC(=O)C(C)N1C(=O)S/C(=C\c2ccc(-c3ccc(C(=O)O)cc3C)o2)C1=O (stereo unspecified) the results were G9a block 39.8µM*, JMJD2A Tudor inh inconclusive, BAZ2B block inconclusive, PLK1 PBD block 29.9µM*, VDR inhibitor 22.4µM* and HP1b binding inh inconclusive.
`c1ccc(CNc2ncnc3c2oc2ccccc23)nc1` gave JMJD2A Tudor inh -20.8%, BAZ2B block 4.6%, PLK1 PBD block -8.0%, VDR inhibitor -6.4% and HP1b binding inh 5.5%.
`Cc1cc(C)cc(NC(=O)Cn2nnc(-c3nc(-c4ccncc4)no3)c2N)c1` gave G9a block -35.5%[59 µM], JMJD2A Tudor inh 56.2µM*, BAZ2B block inconclusive, VDR inhibitor 1.0% and HP1b binding inh 72.1%.
For CC(C)Sc1ccccc1C(=O)Nc1ccc2c(c1)n(C)c(=O)n2C the results were G9a block 6.31µM*, JMJD2A Tudor inh -1.8%, BAZ2B block 56.2µM*, PLK1 PBD block -7.9%, VDR inhibitor -3.4% and HP1b binding inh 4.5%.
CN(C(=O)CSc1nnc(Nc2ccccc2)s1)c1c(N)n(Cc2ccccc2)c(=O)[nH]c1=O was read as G9a block inconclusive, JMJD2A Tudor inh -15.1%[11.4 µM], BAZ2B block -2.4%, PLK1 PBD block 21.2µM*, VDR inhibitor -4.1% and HP1b binding inh -9.1%.
O=C(NCC(=O)N(Cc1ccccc1)C(C(=O)NC1CCCC1)c1ccncc1)c1ccco1 (stereo unspecified) was read as G9a block 10µM*, JMJD2A Tudor inh -5.3%, BAZ2B block 9.6%, PLK1 PBD block -4.6%, VDR inhibitor -9.4% and HP1b binding inh 35.0%.
Screening O=C(NCc1ccco1)C1Cc2ccccc2CN1C(=O)c1ccco1 (stereo unspecified) returned G9a block -4.1%, JMJD2A Tudor inh inconclusive, BAZ2B block 79.4µM*, PLK1 PBD block -10.3%, VDR inhibitor -3.0% and HP1b binding inh -4.9%.
For N#Cc1c(/N=C/c2ccc(-c3ccccc3C(=O)O)o2)sc2c1CCCC2 the results were G9a block 31.6µM*, JMJD2A Tudor inh 79.4µM*, BAZ2B block 44.7µM*, PLK1 PBD block 37.7µM*, VDR inhibitor -14.0% and HP1b binding inh -33.3%.
Screening CCCCN1C(=O)C(CC(=O)NCc2cccc3ccccc23)CC(C(=O)N2CCOCC2)=C1C (stereo unspecified) returned PLK1 PBD block -2.3%.
Screening COc1ccc(-c2nc(-c3ccccc3)ncc2S(C)(=O)=O)cc1 returned G9a block 16.9%[12.7 µM], JMJD2A Tudor inh inconclusive, BAZ2B block -3.8%, PLK1 PBD block 26.7µM*, VDR inhibitor inconclusive and HP1b binding inh 6.7%.
Cc1cccc(CNC(=O)CCn2c(=O)c3cccn3c3ccc(F)cc32)c1 was read as G9a block 9.9%[59 µM], JMJD2A Tudor inh 4.9%, BAZ2B block -3.0%, VDR inhibitor 2.9% and HP1b binding inh 50.1%.
For c1cncc(-c2nc(NCC3COc4ccccc4O3)c3ccccc3n2)c1 (stereo unspecified) the results were G9a block 50.1µM*, JMJD2A Tudor inh 21.9%[11.4 µM], BAZ2B block -32.4%, PLK1 PBD block -17.0%, VDR inhibitor 7.9% and HP1b binding inh 1.3%.
COc1cc(C(=S)N2CCOCC2)cc(OC)c1OS(=O)(=O)c1ccc(C)cc1 was read as G9a block 28.2µM*, JMJD2A Tudor inh -30.3%, BAZ2B block inconclusive, PLK1 PBD block inconclusive, VDR inhibitor inconclusive and HP1b binding inh -10.7%.
`COc1cccc(C(=O)NC(=S)NCc2ccco2)c1` gave G9a block inconclusive, JMJD2A Tudor inh -13.1%[57.1 µM], BAZ2B block -35.3%, PLK1 PBD block -16.8%, VDR inhibitor 8.2% and HP1b binding inh 12.8%.
`Cc1cc(N2CCN(c3ccccc3)CC2)nc2ccccc12` gave G9a block 33.4%, JMJD2A Tudor inh 20.6%, BAZ2B block 11.4%, PLK1 PBD block 2.4%, VDR inhibitor 22.4% and HP1b binding inh 94.3%.
Screening O=C(NCc1ccc(F)cc1)c1ccc2c(c1)S(=O)(=O)c1ccccc1C2=O returned JMJD2A Tudor inh inconclusive, PLK1 PBD block -6.3%, VDR inhibitor -1.4% and HP1b binding inh -7.8%.
`CC(NS(=O)(=O)c1ccc2[nH]c(=O)[nH]c2c1)c1ccc(F)cc1` (stereo unspecified) gave PLK1 PBD block 2.7%.
For N#Cc1cc([N+](=O)[O-])cnc1Nc1ccccc1 the results were G9a block 13.2%[59 µM], JMJD2A Tudor inh -19.9%, BAZ2B block 0.8%, PLK1 PBD block -6.4%, VDR inhibitor -13.4% and HP1b binding inh 25.4%.
`O=C(O)C(CCCCN1C(=O)c2ccccc2C1=O)N1C(=O)c2ccccc2C1=O` (stereo unspecified) gave G9a block inconclusive, JMJD2A Tudor inh -7.6%, BAZ2B block 89.1µM*, PLK1 PBD block -2.9%, VDR inhibitor 1.0% and HP1b binding inh 46.3%.
For Cc1cccc(N(CC(=O)NC2CCCCC2)C(=O)Cn2nnc(-c3ccc(C)o3)n2)c1 the results were G9a block 44.7µM*, JMJD2A Tudor inh -16.7%, BAZ2B block -15.1%, PLK1 PBD block -7.7%, VDR inhibitor -3.9% and HP1b binding inh 10.8%.
For CC(=N\Nc1ccccc1)/C(=N/O)C(=O)Nc1ccccc1 the results were G9a block 6.4%[59 µM], JMJD2A Tudor inh -14.8%, BAZ2B block 0.3%, PLK1 PBD block -2.8%, VDR inhibitor 17.5% and HP1b binding inh 9.8%.
